This note sets out measurements from PubChem BioAssay (NCATS).

Values without a mark were called inactive. Results filed as inconclusive are left out. Calls of active or inactive are those of the source. Calls follow the shape of the dose curve; as a rule, active = well fitted curve in the direction sought with a large enough effect; inconclusive = small, poorly fitted or top-dose-only effect, or another doubt; inactive = no such curve, though single readings can be large; an effect the other way counts as inactive or inconclusive.

The test system of experiment [1] is Zika virus NS2B-NS3 protease (linked construct). Kind of experiment: Primary screen NINDS Rhodamine qHTS for Zika virus inhibitors (AID 1347160). Also: nearly all actives have a fitted effect of over 55% in size. Also: potency is read from the fitted curve at half-maximal effect. A digest of the protocol: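 Aprotinin served as in-plate control. Conditions: 25 nM linked NS2B-NS3, pH 8.0 Tris buffer, titrated compounds, 15 min preincubation and 15 min reaction with 1.5 microM Rhod110 substrate at room temperature.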

Experiment [2] is described as follows: HPAF-II Cancer Cell Toxicity qHTS against the NCATS CANVASS Library (AID 1347346). Also: nearly all actives have a fitted effect of over 55% in size. Also: potency is read from the fitted curve at half-maximal effect. A digest of the protocol: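 First, HPAF-II cells are plated (1000 cells/well) and held 4 h at 37 degrees C. Next, compounds are pin-transferred as an 11-point series. After 72 h, CellTiter-Glo is added and luminescence measured.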
In general terms: Quantitative high-throughput screening tests each substance at several concentrations.

Experiment [3] can be described thus: OV-SAHO Cancer Cell Toxicity qHTS against the NCATS CANVASS Library (AID 1347348). Also: nearly all actives have a fitted effect of over 55% in size. Also: potency is read from the fitted curve at half-maximal effect. The essentials: (§1)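 Following a 4 h pre-incubation of 1000 seeded cells, compounds were pinned in an 11-pnt dilution series and left for 72 h; viability then came from CellTiter-Glo.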
Experiment [4] is described as follows: U-118MG Cancer Cell Toxicity qHTS against the NCATS CANVASS Library (AID 1347351). Also: potency is read from the fitted curve at half-maximal effect. The essentials: as §1
The nature of experiment [5]: COV-362 Cancer Cell Toxicity qHTS against the NCATS CANVASS Library (AID 1347352). Also: potency is read from the fitted curve at half-maximal effect. The essentials: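 First, 1000 cells go into each well and rest for 4 hours. Next, an 11-point dilution range is pinned in. Plates then incubate 72 hours before CellTiter-Glo addition and luminescence reading.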
Experiment [6] is described as follows: HEK293 18hr Apoptosis Induction qHTS against the NCATS CANVASS Library (AID 1347357). Also: potency is read from the fitted curve at half-maximal effect. The essentials:
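HEK293 cells (500 per well, DMEM with 10% FBS) were treated with natural products, incubated 18 hours at 37 degrees C, then caspase-3/7 activity was read by Caspase-Glo luminescence after 15 min at room temperature.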

A short description of experiment [7]: HPAF-II 12hr Apoptosis Induction qHTS against the NCATS CANVASS Library (AID 1347358). A digest of the protocol: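 Cells plated at 500 per well are dosed with compound and incubated 12 hours at 37 degrees C. Caspase-Glo 3/7 reagent is added and, after 15 min at room temperature, luminescence proportional to caspase activity is measured.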
A short description of experiment [8]: HEK293 24hr Apoptosis Induction qHTS against the NCATS CANVASS Library (AID 1347359). A digest of the protocol:
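Caspase-3/7 activation measured as luminescence from the DEVD-based Caspase-Glo reagent, 15 min at room temperature, following 24-hour compound treatment of HEK293 cells.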

A short description of experiment [9]: HPAF-II 18hr Apoptosis Induction qHTS against the NCATS CANVASS Library (AID 1347360). The essentials: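 HPAF-II cells (500/well, DMEM + 10% FBS) were exposed to compounds for 18 hours at 37 degrees C. Caspase-3/7 activity was then read by Caspase-Glo 3/7 luminescence after 15 min at room temperature.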
Experiment [10] in a line: HEK293 12hr Apoptosis Induction qHTS against the NCATS CANVASS Library (AID 1347361). The essentials: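 Read-out: Caspase-Glo 3/7 luminescence (DEVD substrate), 15 min RT. Preceded by 12 h compound exposure of HEK293, 500 cells/well, 11-pt qHTS titration; doxorubicin titration as control.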
Experiment [11] deals with Luciferin 4-monooxygenase (Photinus pyralis) (UniProt P08659). Kind of experiment: Firefly luciferase counterscreen qHTS: Assay Interference Panel against the NCATS CANVASS Library (AID 1347363). Also: series mostly up to about 57 µM. The essentials:
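Luminescence inhibition readout: compounds (11-point qHTS) sat 15 min at room temperature with substrate mix (0.013 mM luciferin and ATP), then firefly luciferase was added and signal read 5 min later.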
(The purpose of a counterscreen is to sort out artefacts and off-target activity.)

Experiment [12] is described as follows: MCF7 Cancer Cell Toxicity qHTS against the NCATS CANVASS Library (AID 1347369). The essentials: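 MCF7, 500 cells/well; cpds 11-pt qHTS; 72 hr, 37C/5% CO2; CellTiterGlo ATP luminescence.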
Experiment [13] in a line: qHTS for ATAD5 Antagonist screened against the NCATS CANVASS Library (AID 1347370).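 Also: HEK293T cells carrying an ATAD5 luciferase reporter co-treated with 10 µM 5-fluorouridine; series mostly up to about 46 µM; nearly all actives have a fitted effect of over 65% in size.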 The essentials:
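Compounds (11-point) co-dosed with 10 µM 5-FUrd for 16 h at 37 °C onto HEK293T-ATAD5 luciferase reporter cells. Viability measured by CellTiter-Fluor fluorescence, then ATAD5 reporter signal by luminescence.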

The nature of experiment [14]: J3T Cancer Cell Toxicity qHTS against the NCATS CANVASS Library (AID 1347371). A digest of the protocol:
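Luminescence from CellTiterGlo, reporting cellular ATP, serves as the viability measure after 72 hr compound treatment of J3T canine glioma cells seeded at 500 cells/well.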

In experiment [15] the target is Nuclear receptor subfamily 1 group I member 3 (Homo sapiens) (UniProt Q14994). Nature of the experiment: qHTS for Constitutive Androstane Receptor (CAR) Antagonist screened against the NCATS CANVASS Library (AID 1347372).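 Also: cells stimulated with 50 nM CITCO agonist so inhibition reflects antagonism; series mostly up to about 46 µM.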 A digest of the protocol: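 Antagonist mode: compound added alongside 50 nM CITCO to HepG2-hCAR-CYP2B6 reporter cells, 24hr at 37C. Viability by CellTiter-Fluor fluorescence, then CAR-driven luciferase by ONE-Glo luminescence.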
Chain of Nuclear receptor subfamily 1 group I member 3 (Homo sapiens) (Q14994 whole entry, looked up): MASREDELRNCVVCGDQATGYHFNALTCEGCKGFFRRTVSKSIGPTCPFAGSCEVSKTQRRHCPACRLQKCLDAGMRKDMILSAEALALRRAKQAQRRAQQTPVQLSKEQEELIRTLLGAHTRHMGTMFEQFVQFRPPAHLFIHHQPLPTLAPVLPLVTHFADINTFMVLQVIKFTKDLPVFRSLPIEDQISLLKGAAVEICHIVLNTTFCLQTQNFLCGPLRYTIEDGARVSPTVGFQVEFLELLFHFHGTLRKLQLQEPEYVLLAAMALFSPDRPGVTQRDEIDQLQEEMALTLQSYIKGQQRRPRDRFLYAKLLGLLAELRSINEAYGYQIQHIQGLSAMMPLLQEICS

Experiment [16] can be described thus: 10-beta competent E. coli microbial cell viability qHTS against the NCATS CANVASS Library (AID 1347376). Also: series mostly up to about 46 µM. The essentials: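 Bacterial suspension diluted to 0.2 OD was dosed with compounds, 11-point series, then held overnight at 37C. BacTiter-Glo reagent was added, and after 20 min at room temperature ATP-dependent luminescence was measured.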
Experiment [17] in a line: qHTS for Inflammasome Signaling Inhibitors: IL-1-beta AlphaLISA screen against the NCATS CANVASS Library (AID 1347379).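 Also: human THP-1 cells primed with LPS then triggered with ATP.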 A digest of the protocol: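 Secreted IL-1B from human THP-1 cells quantified by AlphaLISA 16 hr after compound addition (final up to 57.5 uM). A 1 hr compound pretreatment preceded inflammasome activation with 250 ng/mL LPS plus 1.25 mM ATP (final).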

A short description of experiment [18]: Inflammasome Signaling qHTS Counterscreen: IL-1-beta AlphaLISA counterscreen against the NCATS CANVASS Library (AID 1347381).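 Also: cell-free check with purified IL-1β in medium and no THP-1 cells; series mostly up to about 57 µM.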 The essentials:
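Purified IL-1-beta (4 pg/well) + compound, 11-pt conc. series; acceptor beads 6 ug/mL + biotin-Ab 0.6 nM final, 1 h RT; SA-donor 24 ug/ml final, 30 min dark RT; read ex 680/em 615.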

A short description of experiment [19]: Cytotoxicity qHTS for assessment of Hepg2 cells membrane integrity screened against the NCATS CANVASS Library (AID 1347387). A digest of the protocol: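 Cells were seeded at 2000 per well and left overnight to attach. Compounds were pin-transferred to give 0.59 nM - 46 uM in an 11-point series and incubated 5 hr at 37C. CytoTox-ONE reagent was added and, after 10 min at room temperature, fluorescence (ex 560, em 590 nm) was read.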

Experiment [20] in a line: Vero-766 cells viability qHTS against the NCATS CANVASS Library: Counterscreen for Zika virus inhibition assay (AID 1347394). Also: nearly all actives have a fitted effect of over 60% in size. Also: potency is read from the fitted curve at half-maximal effect. A digest of the protocol: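 Uninfected Vero 766 (African green monkey) cells, 1000/well, attached overnight, then exposed 72 h at 37C to compounds (11-point qHTS). Viability read by CellTiter-Glo luminescence; media-only wells served as 100% inhibition.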

Chain of Luciferin 4-monooxygenase (Photinus pyralis) (P08659 whole entry, looked up): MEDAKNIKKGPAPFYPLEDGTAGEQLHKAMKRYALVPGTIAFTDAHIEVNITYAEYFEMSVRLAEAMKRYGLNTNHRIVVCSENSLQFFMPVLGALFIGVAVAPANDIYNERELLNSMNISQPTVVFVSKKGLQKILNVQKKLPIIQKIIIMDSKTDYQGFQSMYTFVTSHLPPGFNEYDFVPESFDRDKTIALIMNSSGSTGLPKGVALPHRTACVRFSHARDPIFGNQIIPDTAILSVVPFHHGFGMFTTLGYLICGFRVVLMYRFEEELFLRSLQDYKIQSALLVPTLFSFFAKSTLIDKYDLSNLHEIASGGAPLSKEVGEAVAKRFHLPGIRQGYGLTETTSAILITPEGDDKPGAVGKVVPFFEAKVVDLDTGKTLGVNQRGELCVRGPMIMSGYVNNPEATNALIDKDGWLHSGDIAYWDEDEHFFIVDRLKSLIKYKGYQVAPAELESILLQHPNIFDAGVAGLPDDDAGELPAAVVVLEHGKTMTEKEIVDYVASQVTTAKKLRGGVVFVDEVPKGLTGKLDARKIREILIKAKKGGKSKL

`C/C=C/c1cc(OC)c2c(c1)[C@@H](C)[C@H](c1ccc(O)c(OC)c1)O2`: in experiment [1], the Potency was 55.3 µM (active). Also, the Potency result in experiment [2], in experiment [3], in [4], in experiment [5], in [6] and in experiment [7] was “inactive” in each case. In addition, the Potency entry in experiment [8], in experiment [9], in experiment [10], in [11], in experiment [12] and in [13] was “inactive” each time. The Potency result in experiment [14], in experiment [15], in experiment [17] and in experiment [20] was “inactive” in each case. The result in experiment [16], in [18] and in [19] was inactive.
Regarding `CC(=O)O[C@@H]1C=C2C(=O)OC[C@]2(O)[C@@]2(C)CCCC(C)(C)[C@H]12`, the Potency in [1] was 19.6 µM (active); in experiment [2], 13.3 µM (active); in experiment [3], 5.94 µM (active); in [4], 18.8 µM (active); in experiment [5], 8.38 µM (active); in experiment [6] it was 26.4 µM (active). Further, the results for the Potency in experiment [17] and in experiment [20] were 10.9 µM (active) and 16.6 µM (active), respectively. The Potency result in experiment [11] was “inactive”. The result in experiment [16] and in experiment [18] was inactive.
Take `C/C=C1/CC[C@@H]2c3[nH]c4ccccc4c3CCN2C1`: the Potency result in [1], in experiment [2], in [3], in experiment [4], in experiment [5] and in experiment [6] was “inactive” each time. The Potency result in experiment [7], in [8], in [9], in experiment [10], in [11] and in experiment [12] was “inactive” in each case. Besides, the Potency entry in experiment [13], in experiment [14], in experiment [15], in [17] and in [20] was “inactive” throughout. Also, the call in [16], in experiment [18] and in experiment [19] was inactive.
Consider `C[C@@]12CCC[C@@](C)(C(=O)O)[C@H]1C[C@@H](O)[C@]13C[C@H]4C[C@H](O[C@@]4(C)C1)[C@@H]23`, for which the Potency in [1] is 31.1 µM (active). For the same compound, the Potency entry in [2], in [3], in [4], in experiment [5], in experiment [6] and in [7] was “inactive” each time. Further, the Potency entry in [8], in [9], in [10], in experiment [11], in experiment [12] and in experiment [13] was “inactive” each time. Further, the Potency result in experiment [14], in experiment [15], in [17] and in experiment [20] was “inactive” throughout. The compound was called inactive in experiment [16], in [18] and in [19].
With `C=C[C@@]1(C)CC[C@@H]([C@H](C)C(=O)/C=C/C(C)C)O1`, the Potency result in [1], in experiment [2], in experiment [3], in experiment [4], in experiment [5] and in [6] was “inactive” throughout. Besides, the Potency entry in [7], in experiment [8], in [9], in experiment [10], in experiment [11] and in experiment [12] was “inactive” throughout. In addition, the Potency entry in experiment [13], in [14], in experiment [15], in [17] and in [20] was “inactive” in each case. In addition, the outcome in [16], in experiment [18] and in experiment [19] was inactive.
`CC(C)(Br)[C@@H](Cl)C[C@H](Br)[C@](C)(Cl)/C=C/Br`: the Potency was 34.9 µM (active) in experiment [1], 26.6 µM (active) in experiment [2] and 18.8 µM (active) in [4]. In addition, the Potency entry in experiment [6], in experiment [7], in experiment [8], in experiment [9], in experiment [10] and in [11] was “inactive” throughout. Further, the Potency entry in [12], in experiment [13], in experiment [14], in experiment [15] and in [20] was “inactive” each time. Besides, the compound was classed as inactive in experiment [16], in [18] and in [19].
